# Assay results: PubChem BioAssay (NCATS)
# Unmarked numbers belong to inactive results. Inconclusive results are not listed. Entries that show only a call come without a potency. Active and inactive are the calls of the source. Unless noted, the call rests on the fitted dose curve; in most records, active means well fitted curve in the direction sought with a large enough effect; inconclusive means small, poorly fitted or top-dose-only effect, or another doubt; inactive means no such curve, though single readings can be large; an effect the other way counts as inactive or inconclusive.
# Assays:
# [1] = AP1 Signaling Pathway (AID 357; active means well fitted curve in either direction with a large enough effect, not every such curve was filed as active;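 further: ME-180 reporter cells stimulated with EGF at its EC50 level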); conditions: ME-180 AP-1-bla reporter, EGF-induced, beta-lactamase ratio, 5 h; at 7.69 µM (top of the series) unless noted
# Procedure, shortened: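 First, ME-180 AP-1-bla cells were cultured overnight at 37 °C in low-serum Opti-MEM. Next, titrated compounds with EC50 EGF were incubated 5 hours. Finally, CCF4 was added for 2.5 hours and the 460/530 nm ratio recorded.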
# [2] = target: Cytochrome P450 1A2 (Homo sapiens) (UniProt P05177); test: p450-cyp1a2 (AID 410; calls by dose curve; further: potency means the concentration at half of the fitted maximal effect)
# Procedure, shortened: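 20nM CYP1A2, 100uM Luciferin-ME (=Km), 100mM KPO4; cpd 10 min RT; +NADPH regen, 60 min RT; stop/detect 20 min; luminescence. Normalized to furafylline 57 uM = full inhibition.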
# [3] = NFAT Signaling Pathway (AID 444; active means well fitted curve in either direction with a large enough effect, not every such curve was filed as active;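 further: carbachol stimulus at about its EC50 of 1 µM final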); conditions: Jurkat NFAT-bla M1, carbachol, beta-lactamase ratio, 5 h; at 7.69 µM (top of the series) unless noted
# Procedure, shortened: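 Jurkat cells with NFAT-driven β-lactamase reporter and co-expressed M1 receptor, stimulated with carbachol (final 1 uM, ~EC50), compound titration, 5 h at 37 °C. CCF4 loaded 1 h at RT; 460/530 nm ratio gave %activity and AC50.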
# [4] = Stat Signaling Pathway (AID 446; active means well fitted curve in either direction with a large enough effect, not every such curve was filed as active;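 further: ME-180 cervical cancer cells given 40 pM IL-6 alongside compound; SIE-controlled beta-lactamase reporter measured as 460/530 nm FRET emission ratio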); conditions: ME-180 (cervical carcinoma) SIE beta-lactamase reporter, IL-6 stimulated, 5 h; at 7.69 µM (top of the series) unless noted
# Procedure, shortened: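 FRET read-out (405 nm excitation, 460/530 nm emission) of a beta-lactamase reporter under a STAT-inducible element in ME-180 cervical carcinoma cells. Cells with compound receive 40 pM IL-6 for 5 h. Values are normalised to AC90 stimulation and AC90 JAK-inhibitor controls.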
# [5] = target: Glucocorticoid receptor (Homo sapiens) (UniProt P04150); test: GR-GFP Redistribution (AID 450;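 active means compounds whose dose series gives a full or clear partial fitted curve of increased nuclear translocation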; further: potency means the concentration at half of the fitted maximal effect); conditions: U2OS GR-GFP nuclear translocation, laser cytometry, 2 h
# [6] = target: Glucocorticoid receptor (Homo sapiens) (UniProt P04150); test: GR-EFC Redistribution (AID 451; calls by dose curve; further: potency means the concentration at half of the fitted maximal effect); conditions: CHO-K1 GR-EFC translocation, beta-gal luminescence, 2 h
# Procedure, shortened: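 CHO-K1 cells expressing nuclear EA and GR-ED fragments of b-gal; compounds titrated up to 46 uM final, 2 h at 37 C. GR nuclear translocation read as complemented b-gal luminescence after 1 h RT detection.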
# [7] = target: Mitogen-activated protein kinase 10 (Mus musculus) (UniProt Q61831); test: JNK3 AlphaScreen Assay (AID 530; active means well fitted curve in either direction with a large enough effect, not every such curve was filed as active;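 further: kinase came from lysate of stimulated human HepG2 cells; signal reports phosphorylation of biotinylated GST-cJun 1-79 at Ser73 with 10 µM ATP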)
# Procedure, shortened: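 HepG2 lysate (IL-1b/TNFa pre-activated) + biotin-GST-cJun 1-79 + anti-pSer73 cJun; cpd titration, 15 min RT; ATP 10 uM start; Tris pH 7.6, MgCl2, DTT, vanadate; beads in EDTA buffer; AlphaScreen.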
# [8] = target: Dual specificity protein kinase CLK4 (Homo sapiens) (UniProt Q9HAZ1); test: qHTS Assay for Inhibitors of CDC-like Kinase 4 (Kinase-Glo Assay) (AID 1770); further: nearly all actives have a fitted effect of over 65% in size; further: potency means the concentration at half of the fitted maximal effect
# Procedure, shortened: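 Clk4 25 nM, RS peptide 100 uM, ATP 1 uM, pH 7.5 Tris, 10 mM MgCl2, 2.5 mM DTT; 4.5 h RT; ATP depletion read by Kinase-Glo luminescence.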
# [9] = target: Dual specificity protein kinase CLK4 (Homo sapiens) (UniProt Q9HAZ1); test: qHTS Assay for Inhibitors of CDC-like Kinase 4 (ADP-Glo Assay) (AID 1771); further: nearly all actives have a fitted effect of over 70% in size; further: potency means the concentration at half of the fitted maximal effect
# Procedure, shortened: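 25 nM Clk4, 100 uM RS peptide, 1 uM ATP (final); 2 mM MgCl2, 0.5 mM EGTA, 2.5 mM DTT, 0.01% Triton X-100; 1 hr RT. ADP-Glo readout: ATP depletion 45 min, conversion/luciferase 30 min, luminescence.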
# [10] = target: Dual specificity protein kinase CLK4 (Homo sapiens) (UniProt Q9HAZ1); test: qHTS Assay for Inhibitors of CDC-like Kinase 4 (ADP-FP Assay) (AID 1795); further: nearly all actives have a fitted effect of over 60% in size; further: potency means the concentration at half of the fitted maximal effect;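 on activity change, negative = inhibition: recombinant human CLK4 phosphorylating RS repeat peptide at 1 µM ATP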
# Procedure, shortened: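 Kinase activity was followed as ADP output, converted from fluorescence polarization with a calibration curve. Reactions ran one hour at low ATP (1 uM) with RS peptide substrate.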
# [11] = target: Ubiquitin carboxyl-terminal hydrolase 1 (Homo sapiens) (UniProt O94782); test: Inhibitors of USP1/UAF1: Pilot qHTS (AID 504865); further: nearly all actives have a fitted effect of over 35% in size; further: potency means the concentration at half of the fitted maximal effect;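 on activity change, negative = inhibition: rhodamine fluorescence freed from ubiquitin-rhodamine substrate followed over time; top concentration of the series differs between compounds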
# Procedure, shortened: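 Enzyme-free wells gave the negative control, while test wells held 1nM USP1/UAF1 preincubated with compound for 15 min at room temperature. Ub-Rho at 150nM final started the reaction, and fluorescence at 480/540 nm was recorded kinetically.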
# [12] = Primary qHTS for small molecule stabilizers of the endoplasmic reticulum resident proteome: Secreted ER Calcium Modulated Protein (SERCaMP) assay (AID 1508630)
# Procedure, shortened: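 The SH-SY5Y reporter protocol was run at 3 concentrations up to 38.3 uM (primary) or 11 concentrations (follow-up): 16 h compound, 100 nM thapsigargin for 4 h, then extracellular luciferase luminescence.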
# [13] = target: Lysosomal acid glucosylceramidase (Homo sapiens) (UniProt P04062); test: Glucocerebrosidase-p2 (AID 348; in the data active means potency below about 10 µM; further: potency means the concentration at half of the fitted maximal effect); conditions: purified GBA, blue fluorogenic substrate, 40 min
# Procedure, shortened: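 Normal human glucocerebrosidase (0.2 nM) with blue fluorogenic substrate (80 uM final) in citrate/phosphate pH 5.9 with 10mM sodium taurocholate, 0.01% tween-20; 40 min RT, NaOH/glycine stop; fluorescence Ex 365/Em 440; AC50 from a titration from 0.6 nM upwards.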
# [14] = target: 3',5'-cyclic-AMP phosphodiesterase 4B (Homo sapiens) (UniProt Q07343); test: qHTS Assay for Inhibitors of PDE-IV (AID 607; active means well fitted activation curve with a large enough effect in the main read-out, with a control signal flat, not every such curve was filed as active)
# Procedure, shortened: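 Cell-based read-out of cAMP via a modified cyclic nucleotide-gated channel and membrane potential dye (535/590 nm) in HEK293 cells expressing PDE4 endogenously. Compounds tested up to 22.9 uM final; 100 uM RO 20-1724 reference.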
# [15] = target: Cytochrome P450 2C9 (Homo sapiens) (UniProt P11712); test: qHTS Assay for Inhibitors and Substrates of Cytochrome P450 2C9 (AID 883); further: nearly all actives have a fitted effect of over 60% in size
# Procedure, shortened: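 Human CYP2C9 (10nM) with Luciferin-H at 100uM (its KM) in 25mM KPO4; compound preincubated 10 min at 37C, then NADPH regeneration for 60 min at 37C. Luciferin read by luminescence after detection reagent; normalized to 57uM sulphaphenazole as full inhibition.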
# [16] = target: Cytochrome P450 3A4 (Homo sapiens) (UniProt P08684); test: qHTS Assay for Inhibitors and Substrates of Cytochrome P450 3A4 (AID 884); further: potency means the concentration at half of the fitted maximal effect; nearly all actives have a fitted effect of over 50% in size
# Procedure, shortened: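 Luminescent readout of luciferin produced by CYP3A4 (20 nM) dealkylation of Luciferin-PPXE, 25 uM (its KM). NADPH-driven reaction ran 60 min at RT after 10 min compound preincubation; data scaled to 57 uM ketoconazole as 100% inhibition.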
# [17] = target: Cytochrome P450 3A4 (Homo sapiens) (UniProt P08684); test: qHTS Assay for Activators of Cytochrome P450 3A4 (AID 885); further: nearly all actives have a fitted effect of over 65% in size
# Procedure, shortened: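 Luminescent readout of luciferin formed from 25 uM Luciferin-PPXE (KM level) by 20 nM CYP3A4 in 200 mM KPO4, with 60 min NADPH-driven reaction at room temperature after 10 min compound exposure. Ketoconazole (57 uM) defined 100% inhibition.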
# [18] = target: Cytochrome P450 2C19 (Homo sapiens) (UniProt P33261); test: qHTS Assay for Inhibitors and Substrates of Cytochrome P450 2C19 (AID 899); further: potency means the concentration at half of the fitted maximal effect; nearly all actives have a fitted effect of over 60% in size
# Procedure, shortened: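 5 nM human CYP2C19 with 10uM Luciferin-H EGE (at KM) in 50mM KPO4, compound preincubated 10 min at 37C, then NADPH regeneration for 60 min at 37C. Luciferin read by luminescence after detection reagent; normalized to 57uM ketoconazole as full inhibition.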
# [19] = target: Cytochrome P450 2D6 (Homo sapiens) (UniProt P10635); test: qHTS Assay for Inhibitors and Substrates of Cytochrome P450 2D6 (AID 891); further: potency means the concentration at half of the fitted maximal effect; nearly all actives have a fitted effect of over 60% in size
# Procedure, shortened: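 Luminescent read-out of luciferin formed by 5 nM human CYP2D6 demethylating 30 uM Luciferin-ME EGE (Km level) over 60 min at room temperature after NADPH regeneration addition. Data normalized to full inhibition by 1.43 uM quinidine.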
# Sequence of Dual specificity protein kinase CLK4 (Homo sapiens) (Q9HAZ1 whole entry, looked up): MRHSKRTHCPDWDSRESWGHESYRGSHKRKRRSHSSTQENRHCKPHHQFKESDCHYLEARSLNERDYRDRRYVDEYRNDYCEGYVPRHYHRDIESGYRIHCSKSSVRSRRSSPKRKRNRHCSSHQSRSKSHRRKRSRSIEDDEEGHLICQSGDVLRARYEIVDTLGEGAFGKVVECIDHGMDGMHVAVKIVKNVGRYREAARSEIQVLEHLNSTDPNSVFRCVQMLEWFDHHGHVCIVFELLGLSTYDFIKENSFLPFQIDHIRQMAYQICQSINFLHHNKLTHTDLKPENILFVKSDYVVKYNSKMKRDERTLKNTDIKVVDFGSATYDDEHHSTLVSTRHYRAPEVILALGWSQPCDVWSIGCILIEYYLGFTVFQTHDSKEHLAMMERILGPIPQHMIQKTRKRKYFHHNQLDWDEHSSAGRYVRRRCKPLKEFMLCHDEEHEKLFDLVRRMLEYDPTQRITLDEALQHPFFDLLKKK
# Sequence of Glucocorticoid receptor (Homo sapiens) (P04150 whole entry, looked up, the tested form may be a part): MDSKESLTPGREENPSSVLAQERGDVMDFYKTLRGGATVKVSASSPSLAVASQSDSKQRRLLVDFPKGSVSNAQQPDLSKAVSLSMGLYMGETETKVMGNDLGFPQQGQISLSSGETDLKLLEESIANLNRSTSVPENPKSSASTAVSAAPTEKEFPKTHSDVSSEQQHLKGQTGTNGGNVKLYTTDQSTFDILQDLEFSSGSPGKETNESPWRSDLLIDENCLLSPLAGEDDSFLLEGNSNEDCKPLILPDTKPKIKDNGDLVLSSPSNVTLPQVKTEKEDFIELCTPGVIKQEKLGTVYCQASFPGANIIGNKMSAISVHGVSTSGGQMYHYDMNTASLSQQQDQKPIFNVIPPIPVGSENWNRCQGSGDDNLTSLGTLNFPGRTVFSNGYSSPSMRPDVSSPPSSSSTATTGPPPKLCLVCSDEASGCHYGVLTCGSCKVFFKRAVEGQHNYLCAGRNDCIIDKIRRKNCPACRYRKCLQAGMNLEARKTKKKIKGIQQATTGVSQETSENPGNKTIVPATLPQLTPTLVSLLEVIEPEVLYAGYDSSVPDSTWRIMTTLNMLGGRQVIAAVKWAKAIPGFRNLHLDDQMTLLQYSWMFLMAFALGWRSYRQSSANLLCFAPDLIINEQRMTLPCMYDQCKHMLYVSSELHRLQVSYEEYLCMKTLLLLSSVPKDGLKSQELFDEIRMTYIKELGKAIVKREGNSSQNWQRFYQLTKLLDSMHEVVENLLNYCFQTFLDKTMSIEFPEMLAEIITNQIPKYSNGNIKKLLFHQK
# Sequence of Ubiquitin carboxyl-terminal hydrolase 1 (Homo sapiens) (O94782 whole entry, looked up): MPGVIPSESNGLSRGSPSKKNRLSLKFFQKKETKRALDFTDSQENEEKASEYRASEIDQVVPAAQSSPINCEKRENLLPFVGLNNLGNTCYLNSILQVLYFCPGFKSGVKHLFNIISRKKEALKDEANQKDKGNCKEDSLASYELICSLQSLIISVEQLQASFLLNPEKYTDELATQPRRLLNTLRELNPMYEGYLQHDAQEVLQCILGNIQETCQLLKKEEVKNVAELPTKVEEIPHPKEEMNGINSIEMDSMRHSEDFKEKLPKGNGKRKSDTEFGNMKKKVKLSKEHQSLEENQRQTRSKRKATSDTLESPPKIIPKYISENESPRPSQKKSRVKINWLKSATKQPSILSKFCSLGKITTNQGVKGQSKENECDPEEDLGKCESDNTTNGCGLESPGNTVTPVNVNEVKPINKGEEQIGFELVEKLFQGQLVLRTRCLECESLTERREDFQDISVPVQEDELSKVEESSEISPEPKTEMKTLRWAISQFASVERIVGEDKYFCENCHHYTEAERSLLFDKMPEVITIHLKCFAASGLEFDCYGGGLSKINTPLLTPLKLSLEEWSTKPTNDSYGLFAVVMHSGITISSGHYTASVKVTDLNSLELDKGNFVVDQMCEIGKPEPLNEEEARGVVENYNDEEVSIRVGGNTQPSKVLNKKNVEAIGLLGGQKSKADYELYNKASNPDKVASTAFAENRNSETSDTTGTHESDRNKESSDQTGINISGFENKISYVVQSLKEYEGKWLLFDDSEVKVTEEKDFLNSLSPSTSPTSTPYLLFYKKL
# Sequence of Cytochrome P450 3A4 (Homo sapiens) (P08684 whole entry, looked up): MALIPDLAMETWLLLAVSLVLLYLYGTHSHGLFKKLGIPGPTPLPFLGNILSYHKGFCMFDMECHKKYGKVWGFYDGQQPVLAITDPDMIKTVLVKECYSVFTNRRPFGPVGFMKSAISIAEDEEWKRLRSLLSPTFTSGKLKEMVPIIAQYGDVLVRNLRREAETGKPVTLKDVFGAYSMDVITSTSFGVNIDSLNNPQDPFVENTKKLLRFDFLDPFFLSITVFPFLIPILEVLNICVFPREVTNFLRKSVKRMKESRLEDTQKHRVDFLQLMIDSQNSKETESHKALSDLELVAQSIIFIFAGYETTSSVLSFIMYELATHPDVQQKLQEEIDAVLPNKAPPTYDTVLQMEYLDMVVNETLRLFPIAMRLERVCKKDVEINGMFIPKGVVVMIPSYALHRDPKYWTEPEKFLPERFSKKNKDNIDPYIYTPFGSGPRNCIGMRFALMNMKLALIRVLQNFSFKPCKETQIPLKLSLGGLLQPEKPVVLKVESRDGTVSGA
# Sequence of Lysosomal acid glucosylceramidase (Homo sapiens) (P04062 whole entry, looked up): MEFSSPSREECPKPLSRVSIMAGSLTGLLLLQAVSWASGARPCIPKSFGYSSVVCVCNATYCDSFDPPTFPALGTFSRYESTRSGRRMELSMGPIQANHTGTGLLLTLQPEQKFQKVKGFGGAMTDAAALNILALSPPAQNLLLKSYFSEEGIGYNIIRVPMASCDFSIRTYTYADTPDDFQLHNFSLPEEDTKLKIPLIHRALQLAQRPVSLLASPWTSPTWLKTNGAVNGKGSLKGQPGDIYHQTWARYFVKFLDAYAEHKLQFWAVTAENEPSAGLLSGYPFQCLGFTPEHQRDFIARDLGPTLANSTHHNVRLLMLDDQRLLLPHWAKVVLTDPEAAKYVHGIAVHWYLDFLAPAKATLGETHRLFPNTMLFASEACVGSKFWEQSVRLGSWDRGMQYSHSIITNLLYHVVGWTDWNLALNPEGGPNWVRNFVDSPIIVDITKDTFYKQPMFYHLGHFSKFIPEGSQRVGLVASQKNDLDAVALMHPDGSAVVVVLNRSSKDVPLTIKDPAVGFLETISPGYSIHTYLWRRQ
# Sequence of Cytochrome P450 1A2 (Homo sapiens) (P05177 whole entry, looked up): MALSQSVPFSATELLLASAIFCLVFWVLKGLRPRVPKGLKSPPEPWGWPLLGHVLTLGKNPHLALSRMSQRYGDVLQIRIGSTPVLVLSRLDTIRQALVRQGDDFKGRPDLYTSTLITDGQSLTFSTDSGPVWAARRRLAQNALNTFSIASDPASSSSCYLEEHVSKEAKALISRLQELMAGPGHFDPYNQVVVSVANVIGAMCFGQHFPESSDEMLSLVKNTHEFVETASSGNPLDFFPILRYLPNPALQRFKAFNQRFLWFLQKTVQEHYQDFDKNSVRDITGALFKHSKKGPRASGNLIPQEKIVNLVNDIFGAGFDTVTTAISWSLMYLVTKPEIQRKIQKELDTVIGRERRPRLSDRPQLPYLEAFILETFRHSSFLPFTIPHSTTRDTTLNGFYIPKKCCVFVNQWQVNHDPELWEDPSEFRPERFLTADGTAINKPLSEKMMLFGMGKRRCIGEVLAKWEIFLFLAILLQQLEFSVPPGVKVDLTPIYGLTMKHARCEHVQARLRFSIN
# Sequence of 3',5'-cyclic-AMP phosphodiesterase 4B (Homo sapiens) (Q07343 whole entry, looked up): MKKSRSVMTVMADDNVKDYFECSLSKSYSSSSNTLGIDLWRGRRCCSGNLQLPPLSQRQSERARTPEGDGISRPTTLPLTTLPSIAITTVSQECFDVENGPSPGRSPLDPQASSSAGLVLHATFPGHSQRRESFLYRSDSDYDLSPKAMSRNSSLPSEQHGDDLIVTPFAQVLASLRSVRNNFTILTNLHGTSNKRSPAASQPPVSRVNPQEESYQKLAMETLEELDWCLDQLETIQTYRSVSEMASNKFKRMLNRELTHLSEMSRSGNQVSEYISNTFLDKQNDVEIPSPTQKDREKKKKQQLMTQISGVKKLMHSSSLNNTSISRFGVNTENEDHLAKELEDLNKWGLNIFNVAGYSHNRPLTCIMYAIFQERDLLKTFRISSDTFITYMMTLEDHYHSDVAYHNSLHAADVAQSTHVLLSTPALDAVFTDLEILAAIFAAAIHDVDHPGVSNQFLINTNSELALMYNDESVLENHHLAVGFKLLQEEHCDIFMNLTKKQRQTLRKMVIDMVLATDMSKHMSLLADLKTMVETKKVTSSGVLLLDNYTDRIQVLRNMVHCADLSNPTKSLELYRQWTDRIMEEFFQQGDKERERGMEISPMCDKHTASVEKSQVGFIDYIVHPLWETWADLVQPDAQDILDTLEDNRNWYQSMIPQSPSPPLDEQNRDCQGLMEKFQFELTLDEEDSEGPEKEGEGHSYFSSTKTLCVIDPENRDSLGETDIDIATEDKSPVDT
# Sequence of Cytochrome P450 2C9 (Homo sapiens) (P11712 whole entry, looked up): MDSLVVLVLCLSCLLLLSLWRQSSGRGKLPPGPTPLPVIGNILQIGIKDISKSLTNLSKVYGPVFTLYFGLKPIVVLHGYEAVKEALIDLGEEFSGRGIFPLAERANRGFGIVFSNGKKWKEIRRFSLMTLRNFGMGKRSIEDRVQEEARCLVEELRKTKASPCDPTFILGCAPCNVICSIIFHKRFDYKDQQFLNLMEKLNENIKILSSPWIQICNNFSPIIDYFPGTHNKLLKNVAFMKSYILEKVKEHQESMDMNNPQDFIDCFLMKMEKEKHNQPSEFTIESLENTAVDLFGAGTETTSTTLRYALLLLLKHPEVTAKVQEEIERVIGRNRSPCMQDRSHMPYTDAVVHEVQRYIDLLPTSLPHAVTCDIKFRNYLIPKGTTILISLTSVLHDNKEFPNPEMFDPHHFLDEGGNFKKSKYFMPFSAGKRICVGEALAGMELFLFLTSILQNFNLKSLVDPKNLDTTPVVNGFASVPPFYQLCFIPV
Structure (SMILES),"activity change, negative = inhibition [1]",Potency [2],"activity change, negative = inhibition [3]","activity, negative = inhibition [4]",Potency [5],Potency [6],Potency [7],Potency [8],Potency [9],Potency [10],Potency [11],outcome [12],Potency [13],Potency [14],Potency [15],Potency [16],Potency [17],Potency [18],Potency [19]
CCNc1ncc2nc(-c3cn(C)c4ccccc34)c(=O)n(C[C@H]3CCCO3)c2n1,-16.7%,10 µM (active),16.3%,9.05%,> 9.22 µM,> 46 µM,inactive,inactive,inactive,inactive,inactive,inactive,–,–,–,–,–,–,–
Clc1ccccc1-c1nccc(NCc2ccccc2)n1,12.5%,3.16 µM (active),10.7%,-6.25%,> 46 µM,> 46 µM,inactive,inactive,inactive,inactive,28.2 µM (active),inactive,–,–,–,–,–,–,–
CN1CCN(c2ncc3nc(-c4cccs4)c(=O)n(Cc4ccc(F)cc4)c3n2)CC1,–,–,–,–,> 9.22 µM,> 46 µM,–,inactive,inactive,inactive,inactive,inactive,> 11.4 µM,inactive,–,–,–,–,–
COc1cccc(Cn2c(=O)c(-c3cc(F)cc(F)c3)nc3cnc(N4CCOCC4)nc32)c1,–,–,5.53%,24.5%,> 9.22 µM,> 46 µM,inactive,inactive,inactive,inactive,inactive,inactive,> 11.4 µM,inactive,inactive,–,–,–,–
COc1cccc(-c2nc(NCc3ccccc3OC)c3ccccc3n2)c1,9.52%,0.631 µM (active),–,-9.86%,> 46 µM,> 46 µM,inactive,inactive,inactive,inactive,inactive,inactive,–,–,–,3.98 µM (active),inactive,7.94 µM (active),–
N#Cc1cccc(-c2ccc3ncnc(N4CCNCC4)c3c2)c1,-0.846%,0.631 µM (active),6.74%,11.7%,> 46 µM,> 46 µM,inactive,12.6 µM (active),22.4 µM (active),11.2 µM (active),20 µM (active),inactive,–,inactive,–,–,inactive,–,–
CCNc1ncc2nc(CCc3ccccc3)c(=O)n(C[C@H]3CCCO3)c2n1,-23.9%,–,-3.48%,-9.11%,> 9.22 µM,> 46 µM,inactive,inactive,inactive,inactive,inactive,inactive,–,–,–,–,–,–,–
O=c1c(-c2ccc(F)cc2)nc2cnc(Oc3cccc(Cl)c3)nc2n1C[C@H]1CCCO1,–,–,-18.3%,-26%,> 9.22 µM,> 46 µM,inactive,inactive,inactive,inactive,inactive,inactive,> 11.4 µM,inactive,–,–,inactive,–,–
CCNc1ncc2nc(-c3ccc(F)cc3)c(=O)n(C)c2n1,-8.75%,0.501 µM (active),-26%,-0.235%,> 9.22 µM,–,inactive,inactive,inactive,inactive,inactive,inactive,–,inactive,–,–,–,–,–
O=c1c(-c2cccc(Cl)c2)nc2cncnc2n1-c1ccccc1,-18.9%,2 µM (active),9.76%,0.546%,> 9.22 µM,> 46 µM,inactive,inactive,inactive,inactive,inactive,inactive,–,–,–,–,inactive,–,–
CCNc1ncc2nc(-c3ccc(Cl)cc3)c(=O)n(C)c2n1,23.6%,0.398 µM (active),20%,–,> 9.22 µM,> 46 µM,inactive,inactive,inactive,inactive,inactive,inactive,–,inactive,–,–,–,–,–
COCCn1c(=O)c(-c2ccc(Cl)cc2)nc2cnc(N(C)C)nc21,-3.17%,1 µM (active),-3.15%,–,> 9.22 µM,> 46 µM,–,inactive,inactive,inactive,inactive,inactive,–,inactive,–,–,–,–,–
CCNc1ncc2nc(-c3cn(C)c4ccccc34)c(=O)n(CCC#N)c2n1,-22.2%,5.01 µM (active),-4.28%,-12.7%,> 9.22 µM,> 46 µM,inactive,inactive,inactive,inactive,inactive,inactive,–,–,–,–,inactive,–,3.98 µM (active)
N#CCCn1c(=O)c(CCc2ccccc2)nc2cnc(Nc3ccccc3)nc21,-27.7%,inactive,-25.2%,–,> 9.22 µM,> 46 µM,inactive,inactive,inactive,inactive,inactive,inactive,–,inactive,–,–,inactive,–,–
